Screens (PubChem)
Cardiac RTF inh = cardiac RTF calcium desensitization; 340,000 compounds, 0.12% hits; IANBD-labeled cardiac RTF, Ca2+ fluorescence; inhibition, % at 7.15 µM; P19429+P45379;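 active = inhibition above the mean inhibition of all tested compounds plus 3 SD, cut at about 17% in these data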;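 note: assay run at fixed EC70 calcium of 1.6 mM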
Keap1-Nrf2 PPI = Keap1-Nrf2 (human) interaction inhibition. inhibition, % at 9.4 µM. Keap1 Kelch-Nrf2 peptide fluorescence polarization, 1536-well. AID 504523. 340,000 compounds, 0.15% hits. Q14145; in the data active = inhibition above about 12%;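 note: human Keap1 Kelch domain with fluorescein labeled Nrf2 9mer peptide probe; 0% = neutral control wells and 100% = peptide positive control; higher means more block of Keap1 binding to Nrf2 peptide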
Target sequence (Q14145 whole entry, looked up, the tested form may be a part): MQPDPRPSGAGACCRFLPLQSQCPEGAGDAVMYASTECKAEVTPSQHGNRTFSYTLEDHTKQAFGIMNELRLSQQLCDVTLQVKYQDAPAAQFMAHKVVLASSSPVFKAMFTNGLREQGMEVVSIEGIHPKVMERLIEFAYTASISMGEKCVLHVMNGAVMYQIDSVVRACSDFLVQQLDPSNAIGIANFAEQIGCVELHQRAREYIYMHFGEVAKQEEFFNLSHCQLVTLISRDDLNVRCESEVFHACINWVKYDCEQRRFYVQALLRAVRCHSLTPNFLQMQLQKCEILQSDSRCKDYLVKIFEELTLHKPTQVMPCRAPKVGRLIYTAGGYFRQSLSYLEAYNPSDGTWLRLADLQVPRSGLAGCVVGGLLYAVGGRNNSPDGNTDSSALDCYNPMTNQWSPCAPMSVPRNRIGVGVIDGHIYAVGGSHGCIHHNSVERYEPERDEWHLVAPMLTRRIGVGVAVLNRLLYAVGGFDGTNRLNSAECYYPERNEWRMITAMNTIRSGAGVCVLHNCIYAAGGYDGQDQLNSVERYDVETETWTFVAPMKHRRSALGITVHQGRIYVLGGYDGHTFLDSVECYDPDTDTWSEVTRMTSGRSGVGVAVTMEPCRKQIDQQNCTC
LANA DNA inh = KSHV C-LANA DNA binding inhibition | MBP-C-LANA/FAM-LBS DNA binding, fluorescence polarization | 340,000 compounds, 0.078% hits | inhibition, % at 9 µM | AID 504423;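 active = highest replicate inhibition at or above 60% at 9 µM, even if other replicates fall short; inactive = all replicates below 60% inhibition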;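 note: 0% = neutral control wells and 100% = 4 µM acridine orange control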
CRFR2-BP antag = blocks CRF-induced signaling of the CRF-BP/CRF-R2 complex; inhibition, % at 11.8 µM; AID 588475; HEK293 CRF-R2/CRF-BP, CRF-induced calcium fluorescence; 350,000 compounds, 0.59% hits;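 active = inhibition of the ligand-induced calcium signal above about 50% at the single tested concentration, limit read from the data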
RTF Ca sens act = cardiac RTF calcium sensitization; IANBD-labeled TnC RTF fluorescence at EC20 calcium; 0% EC20 calcium, 100% full calcium; AID 493008; 340,000 compounds, 0.24% hits; P19429+P45379; activation, % at 7.2 µM;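 active = activation above the mean over all tested compounds plus 3 SD, cut at about 30% in these data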;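 note: rise in fluorescence read as greater calcium sensitivity of cardiac thin filaments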
CRFR2-BP ag = agonists of human CRF-binding protein/CRF-R2 receptor complex. activation, % at 13.2 µM. 350,000 compounds, 0.46% hits. HEK293 CRF-R2/CRF-BP, calcium dye fluorescence (FLIPR); percent of saturating CRF peptide response;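 active = activation of at least 50%, plus an integration ratio under a set limit after plate pattern correction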;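 note: plate controls were neutral control wells without compound for no effect and CRF at EC100 for full effect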
* = called active by the depositor; . = not tested or not shown. Rows were chosen to be rich in hits. Some 1.3% of all compounds tested hit in one or more screens of this group.

SMILES	Cardiac RTF inh	Keap1-Nrf2 PPI	LANA DNA inh	CRFR2-BP antag	RTF Ca sens act	CRFR2-BP ag
CCN(CC)c1ccc(/C=C/c2cccc[n+]2C)c(OC)c1	-96	-135	-47	-90	75*	55*
COC(=O)c1ccc2c(c1)C(=O)/C(=C/c1ccc(O)cc1)O2	-2	0	0	-81	5	77*
O=C1OCc2cc(NC(=O)C3CCCCC3)ccc21	0	-7	-1	-9	-4	-2
CC(C)Cc1csc(NC(=O)c2ccc(Cl)cc2)c1C(=O)O	-1	-1	-1	95*	2	27
Cc1ncsc1C(=O)N1CCCC(C(=O)c2ccc3ccccc3c2)C1 (centres undefined)	-1	-3	0	60*	-2	1
COc1ccc(CCn2c(C(C)C)nc3c(c(=O)c4ccccc4n3C)c2=O)cc1	-12	-4	0	50	2	115*
COc1ccc(C2CCCN2C(=O)Nc2ccc(C)c(C)c2)cc1OC (centres undefined)	-12	1	-1	80*	-1	-1
CCc1ccccc1NC(=O)NC(C)c1ccc2c(c1)OCO2 (centres undefined)	0	-1	1	61*	5	-3
CN1CCCC1CCNc1ccc2c(=O)c3ccccc3oc2c1 (centres undefined)	-5	0	-3	-4	-2	1
CC(=O)Nc1nc2cc([N+](=O)[O-])ccc2s1	-12	-6	-1	5	-5	-1
Cc1ccccc1N(CC(=O)N1CCN(Cc2ccccc2)CC1)S(C)(=O)=O	.	.	.	70*	.	5
Cn1c2c(c(=O)n(C)c1=O)C(C(F)(F)F)(C(F)(F)F)N=C(c1ccc(Cl)cc1)N2	-3	-1	-1	30	-2	83*
Cc1ccc(S(=O)(=O)NNC(=O)CCCCC(=O)NNS(=O)(=O)c2ccc(C)cc2)cc1	-6	0	0	16	-2	-1
COc1cc(/C=C2\N=C(c3ccccc3)OC2=O)ccc1OC(C)=O	-6	-1	0	-8	-4	0
CC1CC(C)CN(C(=O)C(NS(=O)(=O)c2ccc3c(c2)oc(=O)n3C)C(C)C)C1 (centres undefined)	-3	-3	1	4	-2	-1
Cc1cnc(NS(=O)(=O)c2ccccc2)c(Br)c1	-4	-1	-1	8	-2	0
COc1ccc(-n2c(O)c(/C=N/NS(=O)(=O)c3ccc(C)c([N+](=O)[O-])c3)c3ccccc3c2=O)cc1OC	-64	-49	-15	-39	128*	12
CCCP(=O)(CC(=O)N(CC)CC)c1ccccc1 (centres undefined)	-11	-3	0	58*	0	3
O=[n+]1c2c(n([O-])c3cc(F)ccc31)CCCC2	-1	-3	1	-1	-1	2
O=C1/C(=C/c2ccccc2)CCCc2ccccc21	2	-1	1	-2	-2	0
COC(=O)C(CCC(C(=O)OC)N1C(=O)c2ccccc2C1=O)N1C(=O)c2ccccc2C1=O (centres undefined)	-16	-2	-3	0	3	0
Cc1ccc2nc(/C(C#N)=C/c3ccc(-c4ccccc4C(=O)O)o3)[nH]c2c1	-37	-44	-9	-41	27	65*
COc1ccc(OCc2cc(=O)[nH]c3ccccc23)cc1	0	-3	1	11	1	-4
O=C(CN1CC(=O)Oc2ccccc21)OCC(=O)c1ccc(Br)cc1	-9	-5	0	-1	5	1
O=C(O)c1ccc(N=NNc2cccc([N+](=O)[O-])c2)cc1	10	2	0	4	1	-2
NC(=O)c1ccc(NCCc2ccccc2)c([N+](=O)[O-])c1	2	-2	-3	-5	3	0
CN(Cc1ccccn1)C(=O)C1CCC(=O)N(Cc2cccc(C(F)(F)F)c2)C1 (centres undefined)	-1	-1	-1	53*	-1	5
Cc1ccc2nc(SCC(=O)N3CCOCC3)[nH]c2c1	-8	9	2	78*	3	-2
